Test results reported in PubChem BioAssay (NCI).
The panel holds about 83,000 compounds, 20% with a hit somewhere; the sample as a whole holds those more often.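 A percent growth of 40 corresponds to 60% growth inhibition; 0 means no net growth; -100 means all cells died. Active threshold: below 10.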 A number with no mark means an inactive call. Activity calls are given as the source filed them.

test system: CCRF-CEM leukemia; test: NCI-60 one-dose screen, 48 h (100 = growth as untreated, 0 = no growth, -100 = all killed); conditions: 10 µM unless noted

| SMILES | growth |
| --- | --- |
| COc1ccc(-c2cc(-c3nnc(SC/C(=N\O)c4ccccc4)n3-c3ccccc3)c3ccccc3n2)cc1 | 103% |
| Cc1cc2c(cc1C)N(C(=O)CCl)CCN2C(=O)CCl | -28.8% (active) |
| COc1cc(-c2nc3ccccc3s2)ccc1OCc1nc2n(n1)S(=O)(=O)c1ccccc1N2C | 4.89% (active) |
| O=C(Cn1c2ccccc2c2ccncc21)N/N=C\c1ccc2ccccc2c1 | 50.4% |
| COc1cc2ncnc(Oc3ccc(NC(=O)Nc4ccc(CN5CCOCC5)c(C(F)(F)F)c4)c4ccccc34)c2cc1OC | 20.1% |
| COc1cc(NC(C)CCCN2C(=O)c3ccccc3C2=O)c2nccc(C)c2c1OC (stereo not drawn) | -14.2% (active) |
| Cc1ccc2c(c1)Nc1ccc(C)cc1C2(C)C | 92.8% |
| Cc1ccc(-c2cc(-c3nnc(SCC(=O)c4ccccc4)o3)c3ccccc3n2)cc1 | 100% |
| COc1ccccc1N1CCN(CC(O)COc2c(Br)c(Br)c(Br)c3c2OC(C)(C)C3)CC1 (stereo not drawn) | -54.6% (active) |
| Fc1ccc(/C=N/n2c(-c3cc(Cl)cc(Cl)c3Cl)nn(CNc3ccc(Cl)nn3)c2=S)cc1 | -70.4% (active) |
| Nc1nc(Nc2ccc(OCc3cccc(F)c3)cc2)c2c(n1)[nH]c1ccc(O)cc12 | -9.7% (active) |
| N#CC(C#N)=C(C#N)c1c[nH]c2ccccc12 | 65.5% |
| FC(F)(F)c1cn(CC2CNC2)c2ncnc(Cl)c12 | 86.7% |
| Cc1cc(N2CCOCC2)nc(N(CCNc2ccnc3cc(Cl)ccc23)Cc2ccco2)n1 | -11.3% (active) |
| C[C@H]1C=C(C[C@@H](O)CCCCCCCCCC[C@@H](O)[C@H]2CCC(=O)O2)C(=O)O1 | 78.5% |
| S=c1ssnc1-c1ccccn1 | -6.05% (active) |
| CC1(C)N=C(N)N=C(N)N1c1cccc(CCCCc2ccccc2)c1 | 7.35% (active) |
| O=[N+]([O-])c1cccc2cc(S(=O)(=O)O)ccc12 | 94.6% |
| CCOc1cccc(Nc2nc(N)nc3[nH]c4ccc(O)cc4c23)c1 | 61.7% |

| SMILES | growth |
| --- | --- |
| NN=C(c1ccc(Cl)cc1)c1ccc(Cl)cc1 | 89.3% |
| O=C(N/N=C1\SCC(=O)N1c1ccccc1)c1cc(-c2cc3ccccc3o2)nn1-c1ccccc1 | -84.9% (active) |
| COc1ccc(N)c(S)c1 | 98.2% |
| Nn1c(SCC(=O)Nc2cc(Cl)c(Cl)cc2Cl)nnc1-c1cc(F)c(Cl)cc1Cl | 125% |
| COc1cc(-c2nc3sc(C)cn3c2/C=C2\C(=O)Nc3ccccc32)c(Br)c(OC)c1OC | 34.7% |
| CC(=S)Nc1ccccc1 | 102% |
| O=C(Nc1ccc(Cl)c(Cl)c1)Nc1ccc(Cl)c([N+](=O)[O-])c1 | 1.21% (active) |
| CCOC(=O)C(C)(CSSCC(C)(NC(=O)c1ccc2ccccc2c1)C(=O)OCC)NC(=O)c1ccc2ccccc2c1 (stereo not drawn) | -42.5% (active) |
| O=C(NC(=S)Nc1ccc(Cl)cc1)c1ccccc1 | 102% |
| CSc1nc(N)nc2c1ncn2C | 98.3% |
| O=C(O)c1cc2ccccc2cc1Nc1ccccc1 | 94.1% |
| O=C1CN(CCN2CC(=O)NC(=O)C2)CC(=O)N1 | 107% |
| c1nc(SC2=NCCN2)c2[nH]cnc2n1 | 31.3% |
| O=C(C[n+]1cccc(Br)c1)c1ccc2c(c1)CCCC2 | 102% |
| NS(=O)(=O)c1ccc(-n2nc(-c3ccc(Cl)cc3)ccc2=O)cc1 | 86.4% |
| O=[N+]([O-])c1ccc(NS(=O)(=O)c2ccccc2)c2ccccc12 | 40.3% |
| CCC1S/C(=N\N=C(/C)c2cccs2)N(c2ccccc2)C1=O (stereo not drawn) | -39.5% (active) |
| Cc1cc(NCCN(C(C)C)C(C)C)nc(/N=C(\N)Nc2ccc(Cl)c(C(F)(F)F)c2)n1 | -68% (active) |
| C=CCn1c(SCC(=O)Nc2ccc(/C(C)=N\O)cc2)nnc1-c1cc(-c2ccc(OC)cc2)nc2ccccc12 | 15% |
